Laboratory results taken from PubChem BioAssay (NCATS).
Records with an inconclusive call do not appear. Activity calls are given as the source filed them. The call rests on the fitted dose curve; in most records, active means well fitted curve in the direction sought with a large enough effect; inconclusive means small, poorly fitted or top-dose-only effect, or another doubt; inactive means no such curve, though single readings can be large; an effect the other way counts as inactive or inconclusive.

Tests used:
[1] = Quantitative High-Throughput drug screen in 47 multiple myeloma cell lines against the NCATS MIPE library collection: EJM_DSMZ cell viability assay (AID 1918926; further: nearly all actives have a fitted effect of over 30% in size; further: potency means the concentration at half of the fitted maximal effect)
How it was run: (§1)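 Luminescent ATP measurement with CellTiter-Glo gives viability, scaled between DMSO-only wells (100%) and media-only wells (0%). Cells, 500 per well, faced library compounds for 48 hours at 37C.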

[2] = Quantitative High-Throughput drug screen in 47 multiple myeloma cell lines against the NCATS MIPE library collection: AMO1_DSMZ cell viability assay (AID 1918927; further: nearly all actives have a fitted effect of over 30% in size; further: potency means the concentration at half of the fitted maximal effect)
How it was run: as §1

[3] = Quantitative High-Throughput drug screen in 47 multiple myeloma cell lines against the NCATS MIPE library collection: ARD_JJKsccE7 cell viability assay (AID 1918929; further: potency means the concentration at half of the fitted maximal effect)
How it was run: as §1

[4] = Quantitative High-Throughput drug screen in 47 multiple myeloma cell lines against the NCATS MIPE library collection: Karpas620_DSMZ cell viability assay (AID 1918959); further: nearly all actives have a fitted effect of over 30% in size; further: potency means the concentration at half of the fitted maximal effect
How it was run: (§2)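 qHTS of the MIPE 4.0 collection: 500 myeloma cells/well, 48 h drug exposure at 37C in 5% CO2, then CellTiter-Glo for 5 min at room temperature before luminescence reading.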

[5] = Quantitative High-Throughput drug screen in 47 multiple myeloma cell lines against the NCATS MIPE library collection: KMM1_JCRB cell viability assay (AID 1918960); further: nearly all actives have a fitted effect of over 30% in size; further: potency means the concentration at half of the fitted maximal effect
How it was run: (§3)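 CellTiter-Glo luminescence after 48 h exposure gives viability, scaled between DMSO-only (100%) and media-only (0%) controls. Library compounds are pinned onto 500 myeloma cells per well, incubated at 37C with 5% CO2.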

[6] = Quantitative High-Throughput drug screen in 47 multiple myeloma cell lines against the NCATS MIPE library collection: Karpas417_ECACC cell viability assay (AID 1918961); settings: Karpas417 myeloma viability, CellTiter-Glo ATP luminescence, 48 h; viability (% of DMSO): at 45.8 µM (top of the series); further: potency means the concentration at half of the fitted maximal effect
How it was run: as §1

[7] = Quantitative High-Throughput drug screen in 47 multiple myeloma cell lines against the NCATS MIPE library collection: KHM11_PLB cell viability assay (AID 1918962); further: nearly all actives have a fitted effect of over 35% in size; further: potency means the concentration at half of the fitted maximal effect
How it was run: as §2

[8] = Quantitative High-Throughput drug screen in 47 multiple myeloma cell lines against the NCATS MIPE library collection: JIM3_ECACC cell viability assay (AID 1918963; further: nearly all actives have a fitted effect of over 35% in size; further: potency means the concentration at half of the fitted maximal effect)
How it was run: as §2

[9] = Quantitative High-Throughput drug screen in 47 multiple myeloma cell lines against the NCATS MIPE library collection: Karpas25_ECACC cell viability assay (AID 1918968; further: nearly all actives have a fitted effect of over 35% in size; further: potency means the concentration at half of the fitted maximal effect)
How it was run: as §1

[10] = Quantitative High-Throughput drug screen in 47 multiple myeloma cell lines against the NCATS MIPE library collection: KMS27_JCRB cell viability assay (AID 1918970); further: nearly all actives have a fitted effect of over 30% in size; further: potency means the concentration at half of the fitted maximal effect
How it was run: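 KMS27_JCRB myeloma cells, 500 per well, exposed 48 h at 37 C, 5% CO2 to MIPE 4.0 compounds. Viability from ATP by CellTiter-Glo luminescence, normalized to DMSO (100%) and medium-only (0%) wells.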

[11] = Quantitative High-Throughput drug screen in 47 multiple myeloma cell lines against the NCATS MIPE library collection: KMS12PE_JCRB cell viability assay (AID 1918972); further: nearly all actives have a fitted effect of over 30% in size; further: potency means the concentration at half of the fitted maximal effect
How it was run: as §1

[12] = Quantitative High-Throughput drug screen in 47 multiple myeloma cell lines against the NCATS MIPE library collection: KMS26_JCRB cell viability assay (AID 1918975); further: nearly all actives have a fitted effect of over 45% in size; further: potency means the concentration at half of the fitted maximal effect
How it was run: (§4)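 Approved and investigational drugs from MIPE 4.0 were added by pin tool to 500 cells per well. After 48 hours at 37C, ATP-based CellTiter-Glo luminescence indicated remaining viability.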

[13] = Quantitative High-Throughput drug screen in 47 multiple myeloma cell lines against the NCATS MIPE library collection: ARP1_JJKsccF8 cell viability assay (AID 1918928; further: nearly all actives have a fitted effect of over 40% in size; further: potency means the concentration at half of the fitted maximal effect)
How it was run: as §3

[14] = Quantitative High-Throughput drug screen in 47 multiple myeloma cell lines against the NCATS MIPE library collection: JIM1_ECACC cell viability assay (AID 1918964; further: potency means the concentration at half of the fitted maximal effect)
How it was run: as §1

[15] = Quantitative High-Throughput drug screen in 47 multiple myeloma cell lines against the NCATS MIPE library collection: INA6_PLB cell viability assay (AID 1918965; further: nearly all actives have a fitted effect of over 55% in size; further: potency means the concentration at half of the fitted maximal effect)
How it was run: as §1

[16] = Quantitative High-Throughput drug screen in 47 multiple myeloma cell lines against the NCATS MIPE library collection: H1112_PLB cell viability assay (AID 1918967; further: nearly all actives have a fitted effect of over 30% in size; further: potency means the concentration at half of the fitted maximal effect)
How it was run: as §1

[17] = Quantitative High-Throughput drug screen in 47 multiple myeloma cell lines against the NCATS MIPE library collection: KMS12BM_JCRB cell viability assay (AID 1918971); further: nearly all actives have a fitted effect of over 35% in size; further: potency means the concentration at half of the fitted maximal effect
How it was run: as §4

[18] = Quantitative High-Throughput drug screen in 47 multiple myeloma cell lines against the NCATS MIPE library collection: KMS20_JCRB cell viability assay (AID 1918973); further: nearly all actives have a fitted effect of over 45% in size
How it was run: as §1

[19] = Quantitative High-Throughput drug screen in 47 multiple myeloma cell lines against the NCATS MIPE library collection: JJN3_DSMZ cell viability assay (AID 1918966; further: nearly all actives have a fitted effect of over 50% in size; further: potency means the concentration at half of the fitted maximal effect)
How it was run: as §1

[20] = Quantitative High-Throughput drug screen in 47 multiple myeloma cell lines against the NCATS MIPE library collection: KMS21BM_JCRB cell viability assay (AID 1918974); settings: ATP luminescence, 48 h; viability: at 45.8 µM (top of the series); further: potency means the concentration at half of the fitted maximal effect
How it was run: as §1

Measured: Potency

NCCCC(O)(P(=O)(O)O)P(=O)(O)O
active: [9] 16.6 µM
not listed: [13] | [14] | [15] | [16] | [17] | [18] | [19] | [20]
inactive: all other assays above

COc1cc2ncnc(Nc3cccc(Cl)c3)c2cc1OC
active: [1] 0.0418 µM | [2] 23.5 µM | [13] 26.4 µM | [3] 23.5 µM | [5] 20.9 µM | [9] 20.9 µM | [10] 29.6 µM | [11] 20.9 µM | [12] 23.5 µM

CN(C)CCc1c[nH]c2ccc(C[C@H]3COC(=O)N3)cc12
active: [6] 3.72 µM | [15] 13.2 µM
not listed: [5] | [7] | [17] | [18] | [19] | [20]
inactive: all other assays above

Cn1c(=O)c2c(ncn2CC(O)CO)n(C)c1=O (stereo not given)
not listed: [3] | [6] | [19] | [20]
inactive: all other assays above

CCCOc1ccc(C(=O)OCCN(CC)CC)cc1N
inactive: [1] | [2] | [13] | [4] | [5] | [8] | [15] | [16] | [10] | [11] | [12]

CC[C@H](C)C(=O)O[C@H]1C[C@@H](C)C=C2C=C[C@H](C)[C@H](CC[C@@H]3C[C@@H](O)CC(=O)O3)[C@H]21
inactive: [1] | [2] | [3] | [4] | [5] | [10] | [11]
active: [13] 23.5 µM | [15] 18.7 µM

O=NN(CCCl)C(=O)NC1CCCCC1
not listed: [5] | [6] | [9] | [15] | [18] | [19] | [20]
inactive: all other assays above

C[C@@H]1CN(c2c(F)c(N)c3c(=O)c(C(=O)O)cn(C4CC4)c3c2F)C[C@H](C)N1
not listed: [3] | [6] | [7] | [10] | [12] | [18] | [19] | [20]
inactive: all other assays above

Oc1c(Cl)cc(Cl)c2cccnc12
active: [1] 6.62 µM | [2] 10.5 µM | [13] 26.4 µM | [3] 18.7 µM | [4] 3.72 µM | [7] 26.4 µM | [8] 9.35 µM | [14] 8.33 µM | [15] 16.6 µM | [16] 11.8 µM | [9] 9.35 µM | [10] 16.6 µM | [17] 4.69 µM | [11] 14.8 µM | [12] 14.8 µM

N[C@@H](C(=O)N[C@@H]1C(=O)N2C(C(=O)O)=C(Cl)CS[C@H]12)c1ccccc1
not listed: [4] | [6] | [9] | [17] | [18] | [20]
inactive: all other assays above

C[C@]12C=CC(=O)C=C1CC[C@@H]1[C@@H]2C(=O)C[C@@]2(C)[C@H]1CC[C@]2(O)C(=O)CO
inactive: [1] | [2] | [13] | [4] | [5] | [8] | [15] | [16] | [17] | [11] | [12]

CCc1c2c(nc3ccc(OC(=O)N4CCC(N5CCCCC5)CC4)cc13)-c1cc3c(c(=O)n1C2)COC(=O)[C@]3(O)CC
active: [1] 4.69 µM | [2] 1.32 µM | [13] 0.743 µM | [3] 0.0105 µM | [5] 0.935 µM | [7] 1.48 µM | [15] 0.469 µM | [16] 1.32 µM | [9] 2.64 µM | [11] 0.526 µM | [12] 0.166 µM

CC(C)Cn1cnc2c(N)nc3ccccc3c21
active: [1] 5.26 µM | [2] 4.18 µM | [3] 5.9 µM | [19] 18.7 µM
inactive: [4] | [8] | [16] | [9]

O[C@@H](CNC[C@H](O)[C@H]1CCc2cc(F)ccc2O1)[C@@H]1CCc2cc(F)ccc2O1
active: [2] 26.4 µM | [13] 14.8 µM | [4] 20.9 µM | [5] 16.6 µM | [7] 26.4 µM | [8] 23.5 µM | [15] 20.9 µM | [16] 29.6 µM | [11] 14.8 µM | [20] 23.5 µM | [12] 26.4 µM
inactive: [1]

CCCCOc1ccc(CC(=O)NO)cc1
active: [1] 5.26 µM | [2] 11.8 µM | [13] 13.2 µM | [4] 18.7 µM | [16] 8.33 µM | [9] 6.62 µM | [10] 33.2 µM | [11] 23.5 µM | [20] 14.8 µM | [12] 10.5 µM

COc1ncnc(NS(=O)(=O)c2ccc(N)cc2)c1OC
not listed: [5] | [9] | [13] | [14] | [17] | [18] | [19] | [20]
inactive: all other assays above

CS(=O)(=O)c1ccc([C@@H](O)[C@@H](CO)NC(=O)C(Cl)Cl)cc1
inactive: [1] | [2] | [4] | [16] | [10] | [12]
active: [3] 13.2 µM | [8] 9.35 µM | [15] 11.8 µM | [9] 16.6 µM | [11] 2.35 µM
